# Reference: PubChem BioAssay AID2551 (National Center for Advancing Translational Sciences (NCATS), 2010)
# “And” between values parts separate entries of the source, which are not always exact repeats. Identical values can stand only once. About 17,000 (5.5%) of roughly 310,000 compounds were called active. Inconclusive results (about 11%) are left out. This is one part of a sample in which actives are shown more often than they occur. The call rests on the fitted dose curve; in most records, active means well fitted inhibition curve with a large enough effect; inconclusive means small, poorly fitted or top-dose-only effect, or effect the other way; inactive means no such curve, though single readings can be large or run the other way. A structure can be active in one record and inactive in another.
# Biological target: Nuclear receptor ROR-gamma (Mus musculus) (UniProt P51450)
# Test: qHTS for inhibitors of ROR gamma transcriptional activity; further: nearly all actives have a fitted effect of over 60% in size
# Conditions: Drosophila S2 Gal4-RORgamma UAS-luciferase reporter, 20 h; series mostly up to 53.6 µM; activity change, negative = inhibition: at the top concentration
# Text: NIH Molecular Libraries Probe Production Network [MLPCN] NIH Chemical Genomics Center [NCGC] MLPCN Grant: R03 DA026211-01 Assay Provider: Dan Littman, New York University Assay Overview: The retinoic acid-related orphan receptor (ROR) gamma is a transcription factor that has a central role in the differentiation of Th17 cells, a subset of T helper cells that secrete the inflammatory cytokines IL-17, IL-17F, and IL-22. Th17 cells have been implicated in graft versus host disease, autoimmune disease and asthma. ROR gamma is induced in naive T helper cells in the presence of TGF-beta combined with IL-6, IL-21, or IL-23, and thereafter directs the expression of the Th17 lineage cytokines. To study the mechanism of action of ROR gamma, an insect cell-based assay was screened. This Drosophila Schneider cell line was stably transfected with two vectors: a gene expressing a fusion of the Gal4 DNA binding domain and ROR gamma transactivation domain under the control of the metallothionine promoter and a Photinus luciferase reporter regulated by the Gal4 binding site enhancer, UAS. […] Small molecule inhibitors of ROR gamma activity are detected by a decrease in luciferase reporter activity.
# Assay Protocol Summary: For screening, 600 cells in 4 uL/well were dispensed into white solid 1536-well plates (Grenier) using a solenoid-based dispenser. Following transfer of 23 nL compound or DMSO vehicle by a pin tool, the plates were incubated 1 hr at ambient temperature, and 1 uL/well copper sulfate (700 uM final concentration) was added. The plates were centrifuged 15 s at 1000 RPM and incubated 20 hr at ambient temperature. After addition of 1.5 uL Photinus luciferase detection reagent, the plates were incubated 10 min at ambient temperature and then read by an ViewLux (Perkin Elmer) to detect luminescence. Keywords: NIH Roadmap, MLPCN, MLI, MLSMR, qHTS, NCGC, qHTS, nuclear hormone receptor, retinoic acid-related orphan receptor, ROR gamma
# On the % scale 0 is the no-effect control and ±100 the full control effect; potency means the concentration at half of the fitted maximal effect.
# Nuclear receptor ROR-gamma (Mus musculus), sequence (P51450 whole entry, looked up): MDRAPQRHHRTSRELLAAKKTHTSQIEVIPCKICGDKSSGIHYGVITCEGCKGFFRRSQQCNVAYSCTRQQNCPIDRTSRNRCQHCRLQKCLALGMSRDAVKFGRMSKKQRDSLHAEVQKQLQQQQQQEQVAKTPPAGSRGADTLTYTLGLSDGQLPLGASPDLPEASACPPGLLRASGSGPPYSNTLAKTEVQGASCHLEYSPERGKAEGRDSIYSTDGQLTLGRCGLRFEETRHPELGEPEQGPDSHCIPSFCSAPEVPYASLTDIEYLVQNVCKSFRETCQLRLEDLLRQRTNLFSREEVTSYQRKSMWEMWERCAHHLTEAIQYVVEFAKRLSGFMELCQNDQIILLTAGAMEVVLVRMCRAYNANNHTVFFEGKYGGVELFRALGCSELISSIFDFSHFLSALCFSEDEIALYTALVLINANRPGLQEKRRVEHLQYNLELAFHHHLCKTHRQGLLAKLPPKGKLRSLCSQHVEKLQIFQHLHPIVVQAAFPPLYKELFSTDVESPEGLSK
Compound,Potency,"activity change, negative = inhibition"
CC[C@]1(O)C(=O)OCc2c1cc1n(c2=O)Cc2cc3ccccc3nc2-1,–,-21.8% (inactive)
CCCCCn1c(=O)c(C(=O)Nc2c(C)n(C)n(-c3ccccc3)c2=O)c(O)c2ccccc21,–,11.8% (inactive)
COc1ccccc1-c1[se]c2ccccc2c1I,–,17.7% (inactive)
CC(Cl)Cl,–,4.6% (inactive)
CCN1C[C@]2(C)CC[C@H](O)[C@@]34[C@@H]5CC6[C@@H](OC)C[C@@](O)([C@@H]5[C@@H]6O)[C@H](C[C@@H]23)[C@H]14,–,23.8% [at 16.9 µM] (inactive)
CCCCCCCCc1[se]c2ccccc2c1Br,–,-0.37% (inactive)
O=c1[nH]c(=O)n(Cc2ccccc2)c(O)c1/C=N/Nc1c(F)c(F)c(F)c(F)c1F,–,-1.88% (inactive)
CC(C)(c1ccccc1)c1ccc(O)cc1,–,2.59% (inactive)
O=C(N/N=C/c1ccc([N+](=O)[O-])o1)c1cc([N+](=O)[O-])cc([N+](=O)[O-])c1O,–,-2.56% (inactive)
COc1cccc(C(=O)N2C[C@H]3C[C@@H](C2)c2cccc(=O)n2C3)c1,–,-18.3% (inactive)
CC(=C1C(=O)c2ccccc2C1=O)N1CCN(CCN=Cc2c(O)n(C)c(=O)n(C)c2=O)CC1,7.08 µM (active),–
C=CCN1CCC23c4c5ccc(O)c4O[C@H]2C(=O)CC[C@@]3(O)C1C5 (stereo not given in full),–,14.1% [at 10 µM] (inactive)
CNCC[C@H](Oc1ccc(C(F)(F)F)cc1)c1ccccc1,–,23.7% [at 16.9 µM] (inactive)
O=C(N/N=C/c1c(O)n(C2CC2)c(=S)[nH]c1=O)c1ccccc1,14.1 µM (active),–
C/C(=C\C=C/[C@@H](C)C(=O)O)[C@H]1CN[C@H](C(=O)O)[C@@H]1CC(=O)O,–,-22.1% (inactive)
c1ccc2c(c1)[I+]c1ccccc1-2,–,-83.8% (inactive)
Cn1c(O)c(C=NCCCC(=O)O)c(=O)n(C)c1=O,–,11.3% (inactive)
N[C@H](Cc1o[nH]c(=O)c1Cl)C(=O)O,–,1.57% (inactive)
CCCCn1c(=O)c(C(=O)Nc2ccccc2Cl)c(O)c2ccccc21,–,1.37% [at 1.91 µM] (inactive)
CCC(=NCc1ccco1)c1c(O)n(Cc2ccccc2)c(=O)[nH]c1=O,–,33.4% (inactive)
Cc1cc(C)cc(NC(=S)NC2CC3CCCC(C2)N3Cc2cccs2)c1 (stereo not given),8.91 µM (active),–
CC/C(=N\NC(=O)c1ccccc1O)c1c(O)n(Cc2ccccc2)c(=O)[nH]c1=O,12.6 µM (active),–
CN1CCN(c2cc(N3CCNCC3)ccc2[N+](=O)[O-])CC1,–,15% (inactive)
CC1=CC(=O)C2=C(C)C[C@H](O)[C@H]3[C@H](C)C(=O)O[C@@H]3C12 (stereo not given in full),–,2.61% (inactive)
CC[C@H]1CN2CCc3cc(OC)c(OC)cc3[C@@H]2C[C@@H]1C[C@H]1NCCc2cc(OC)c(OC)cc21,1.26 µM (active),–

Compound,Potency,"activity change, negative = inhibition"
Cc1ncc(CC(=O)n2cc(C(=O)c3cc(Cl)ccc3O)cn2)s1,7.94 µM (active),–
c1ccc2sc(SNC3CCCCC3)nc2c1,8.91 µM (active),–
C=CCSSCC=C,–,-7.73% (inactive)
O=[N+]([O-])c1ccc(Cl)c(Cl)c1,–,7.3% (inactive)
COc1cccc(OC)c1C(=O)NC(=S)N1C[C@H]2C[C@H](C1)c1cccc(=O)n1C2,–,-0.303% (inactive)
ClC(Cl)=C(Cl)C(Cl)=C(Cl)Cl,–,11.4% (inactive)
Fc1ccc(C(OCCN2CCN(C/C=C\c3ccccc3)CC2)c2ccc(F)cc2)cc1,14.1 µM (active),–
CC(C)(C)c1ccc(CN2C(=O)CN=C(c3ccccc3)c3ccccc32)cc1,–,24.6% (inactive)
N#CC(C#N)=Cc1cc(O)c(O)c([N+](=O)[O-])c1,–,-101% (inactive)
c1ccc(N2CC[C@@]3(CCCNC3)C2)nc1,–,-12.7% (inactive)
CCCCC#N,–,1.58% (inactive)
Cc1cccc([C@H](C)c2cnc[nH]2)c1C,–,-27.6% (inactive)
CCN1C[C@]2(COC)C(O)C[C@H](OC)[C@@]34C5C[C@]6(O)C(OC)C(O)[C@](OC(C)=O)(C5C6OC(=O)c5ccccc5)C(C(OC)C23)C14 (stereo not given in full),–,-0.118% (inactive)
CCCCCCCCCCCCN=C(N)N,–,15.1% (inactive)
CC(C)(Cc1c[nH]c2ccc(Cl)cc12)NCCOc1ccccc1OCC1CC1,12.6 µM (active),–
CCCCC/C=C\C/C=C\C/C=C\C/C=C\CCCCCC(=O)NCCO,inactive,–
CC(=O)OC1C2CCC3C1(CC(O)[C@@]1(O)[C@@H](CC(O)C1(C)C)[C@]3(C)O)C[C@@]2(C)O (stereo not given in full),–,23.2% (inactive)
CCOc1ccc(-c2cc(C)[n+](CCN(CC)CC)c(-c3ccc(OCC)cc3)c2)cc1,–,-64.7% (inactive)
CCOc1cccc(=NC2CCCCC2)c2c(C)[nH]c(C)c12,–,-1.6% (inactive)
C[C@H]1CC[C@@]2(NC1)O[C@@H]1C[C@H]3[C@@H]4CC=C5C[C@@H](O)CC[C@]5(C)[C@@H]4CC[C@]3(C)[C@@H]1[C@@H]2C,–,0.0152% [at 16.9 µM] (inactive)
O=c1[nH]c(=O)n(-c2ccccc2)c(O)c1C=NC12CN3CN(CN(C3)C1)C2,–,-4.47% (inactive)
Cc1cc(C)cc(C(=O)N(CCc2ccccc2)C2=CC3CCC(C2)N3C)c1 (stereo not given),12.6 µM (active),–
O=C(O)c1ccccc1NC(=O)C1C2CCC(O2)C1C(=O)O (stereo not given),–,-10.6% (inactive)
O=P1(Oc2ccccc2)CC(O)C(O)C(COCc2ccccc2)O1 (stereo not given),–,-1.94% (inactive)
CC[N+]1(CCOC(=O)C(O)(c2ccccc2)c2ccccc2)CCCCC1,–,39.3% (inactive)

Compound,Potency,"activity change, negative = inhibition"
C[C@@]12CC[C@H]3[C@@H](CC[C@]4(O)C[C@H](O)CC[C@@]34C=O)[C@]1(O)CC[C@@H]2C1=CC(=O)OC1,–,15.8% [at 16.9 µM] (inactive)
CN1C2CC3CC1C(O3)C2O (stereo not given),–,6.14% (inactive)
CN[C@@H]1C[C@H]2O[C@@](C)([C@@H]1OC)n1c3ccccc3c3c4c(c5c6ccccc6n2c5c31)C(=O)NC4,–,-41% [at 10 µM] (inactive)
CCC(=NCCc1ccccc1)c1c(O)n(C2CCCCC2)c(=O)[nH]c1=O,–,-28.4% (inactive)
CO[C@H]1[C@@H](O)[C@@H](C)O[C@H](O[C@H]2[C@H](Oc3cccc4c(O)c5c(=O)oc6ccc(C)c7c(=O)oc(c34)c5c67)O[C@H](C)[C@H](O)[C@@H]2O)[C@@H]1O,11.2 µM (active),–
CC(C)(O)c1[se]c2ccccc2c1I,–,-2.25% (inactive)
N#Cc1c(Cl)c(Cl)c(Cl)c(C#N)c1Cl,2.51 µM (active),–
Cc1ncsc1CCCl,inactive,–
CCCCC(=O)N/N=C/c1c(O)n(-c2ccccc2)c(=O)[nH]c1=O,–,-21.3% (inactive)
CCN(CC)c1nc(C)cc(OP(=S)(OC)OC)n1,–,11.2% (inactive)
C[C@H]1C/C=C/[C@@H]2[C@@H]3O[C@]3(C)[C@@H](C)[C@H]3[C@H](Cc4ccccc4)NC(=O)[C@]32OC(=O)O/C=C/[C@](C)(O)C1=O,–,-36% (inactive)
C1CC[C@H]([C@@]23C[C@H](C[C@H]4CCCN[C@H]42)[C@@H]2CCCCN2C3)NC1,–,9.81% (inactive)
CCCCCn1c(=O)c(C(=O)NCc2ccccc2)c(O)c2ccccc21,12.6 µM (active),–
CC(=O)c1c(O)c(C)c(O)c(Cc2c(O)c3c(c(C(=O)/C=C/c4ccccc4)c2O)OC(C)(C)C=C3)c1O,–,15.8% (inactive)
CCCCC(=O)N/N=C/c1c(O)n(CCC2=CCCCC2)c(=O)[nH]c1=O,–,-37.8% (inactive)
CNC(C)[C@@H](O)c1ccccc1 (stereo not given in full),–,-6.04% (inactive)
Clc1ccc([C@@H]2C[C@H]3CC[C@@H]2N3)cn1,–,24.9% (inactive)
COC(=O)c1ccc2[se]c(CC3CCCCC3)c(I)c2c1,–,14.9% (inactive)
CC(C)(C)C(O)(CCc1ccc(Cl)cc1)Cn1cncn1 (stereo not given),–,3.39% (inactive)
C[C@]12O[C@H](C[C@@]1(O)C(=O)O)n1c3ccccc3c3c4c(c5c6ccccc6n2c5c31)CNC4=O,–,13.2% (inactive)
C[C@@]12CCC3C(CC[C@@H]4CC(O)CC[C@@]34C)C1CCC2O (stereo not given in full),–,-4.73% (inactive)
CCC(C)C(=O)O[C@@H]1C[C@@]2(C)C(c3ccoc3)OC(=O)CC23OC2(C)O[C@@]14[C@@]1(C)C(CC(=O)OC)C5(C)CC1(O)C(O)(C5OC(=O)C1(C)OC1C)C(OC(C)=O)[C@@]34O2 (stereo not given in full),–,40.2% (inactive)
CCCCC/C=C\C/C=C\C/C=C\CCCCCCC(=O)NCCO,inactive,–
COc1cc(-n2c(=S)[nH]c3ccc(C)cc3c2=O)c(Cl)cc1Cl,2.51 µM (active),–
CC[C@@H]1CN2CC[C@@H]1C[C@H]2[C@H](O)c1ccnc2ccc(OC)cc12,–,2.09% (inactive)

Compound,Potency,"activity change, negative = inhibition"
c1csc(CN2CC3(CCNCC3)C2)n1,–,-0.669% (inactive)
CN1C2C=C(N(C(=O)c3ccc(Cl)cc3)c3ccccc3)CC1CC2 (stereo not given),–,-23.9% (inactive)
CN1CCN(C(=O)O[C@@H]2c3nccnc3C(=O)N2c2ccc(Cl)cn2)CC1,–,-16.6% (inactive)
CCCCCn1c(=O)c(C(=O)NCc2ccccn2)c(O)c2ccccc21,5.01 µM (active),–
CCNC[C@H](O)c1cccc(O)c1,–,-12.3% [at 2.98 µM] (inactive)
CCCCC(=O)N/N=C/c1c(O)n(CC)c(=S)n(CC)c1=O,2 µM (active),–
CC(=O)Oc1ccccc1C(=O)Nc1ncc([N+](=O)[O-])s1,–,-79.1% (inactive)
COC1=C[C@]23CCCN2CCc2cc4c(cc2[C@@H]3[C@@H]1O)OCO4,–,6.52% (inactive)
COc1ccc(C2N3CC(C)(C)CN23)cc1 (stereo not given),–,17.3% (inactive)
Nc1ccc(-c2ccc(N)c(N)c2)cc1N,–,12.8% (inactive)
O=C(Nc1cccc(F)c1)N1CC[C@@]2(CCCN(C(=O)Oc3ccccc3)C2)C1,–,-0.0221% (inactive)
C[C@@H]1C[C@H]2CC[C@H](O2)[C@H](C)C(=O)O[C@@H](C)C[C@@H]2CC[C@@H](O2)[C@@H](C)C(=O)O[C@H](C)C[C@H]2CC[C@H](O2)[C@H](C)C(=O)O[C@@H](C)C[C@@H]2CC[C@@H](O2)[C@@H](C)C(=O)O1,0.891 µM (active),–
CCN1C[C@@]2(COC)CC[C@H](OC)[C@]34[C@@H]1[C@]1(OCO[C@@]15C[C@@H](OC)C1C[C@H]3[C@H]5[C@@H]1OC)[C@H](O)[C@@H]24,–,1.1% [at 16.9 µM] (inactive)
C[C@@H]1C[C@@H]2O[C@H]2/C=C\C=C\C(=O)Cc2c(Cl)c(O)cc(O)c2C(=O)O1,10 µM (active),–
NC[C@H](O)c1ccc(O)cc1,–,3.67% [at 16.9 µM] (inactive)
COc1ccc(C2Oc3c(I)c(OC)cc(OC)c3CC2O)cc1OC (stereo not given),–,12.7% (inactive)
Cn1c(O)c(C=NCCN2CCNCC2)c(=O)n(C)c1=O,–,21% (inactive)
O=C1C2CCN(CC2)C1(CO)CO,inactive and 25.1 µM (active),–
BrC1C(Br)C(Br)C(Br)C(Br)C1Br (stereo not given),5.01 µM (active),–
C=CC#N,–,3.71% (inactive)
COC(=O)N1C(c2ccccc2)C1c1ccccc1 (stereo not given),–,19% (inactive)
N#Cc1cc(Br)c(O)c(Br)c1,–,29.7% (inactive)
ClCCBr,–,14.1% (inactive)
O=c1oc2ccccc2c(O)c1C(c1ccccc1O)c1c(O)c2ccccc2oc1=O,–,-16.8% (inactive)
Cc1ccc(-n2c(O)c(C=NCC3CCCO3)c(=O)[nH]c2=O)c(C)c1 (stereo not given),–,1.05% (inactive)
